Consider 11 compounds from PubChem BioAssay.

Calls of active or inactive are those of the source.

Assay [1] concerns the target Albumin (Bos taurus) (UniProt P02769). The assay can be described thus: compounds binding labelled BSA control protein – biochemical, small-molecule microarray, Alexa647 label, 635/667 nm fluorescence, artefact control for SMM control protein annotation, profiling panel (AID 1118).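 Note: score merges 667 nm emission intensity and signal-to-noise per printed compound spot.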 The settings on record: BSA-A647 binding, fluorescence 635 nm, higher = more signal.
A short description of assay [2]: probe aXIP binding to arrayed compounds – biochemical, NeuroSMM set, 635/667 nm fluorescence, primary screen (AID 1119).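 Note: probe is the protein aXip251-270 applied at 1 µg/mL to compound-printed slides; binding of probe to printed compounds measured as 667 nm fluorescence plus signal to noise.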 As to conditions: small-molecule microarray, higher = more signal, called active from +8 up or from −8 down.
The nature of assay [3]: probe aNOTCH3 binding on compound microarray – biochemical, small-molecule microarray, 635/667 nm fluorescence, primary screen (AID 1120).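 Note: probe is a biotin-tagged antibody raised against NOTCH3 rather than NOTCH3 protein; score merges spot fluorescence near 667 nm with spot signal to noise.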 The settings on record: higher = more signal.
A short description of assay [4]: probe aNOTCH2 binding on compound microarray – biochemical, small-molecule microarray, 635/667 nm fluorescence, primary screen (AID 1121).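 Note: score merges feature fluorescence read at 667 nm with its signal to noise.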 As to conditions: higher = more signal.
Assay [5] addresses Carbonic anhydrase 2 (Homo sapiens) (UniProt P00918). In words: compounds binding carbonic anhydrase 2 – biochemical, small-molecule microarray, Alexa647-labelled CAII, profiling panel (AID 1122). The settings on record: CAII-A647 binding fluorescence, higher = more signal.
Assay [6] can be described thus: COS7 lysate on small-molecule microarray, probe aHis, 635 nm (AID 1123).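 Note: z-score combines 667nm fluorescence intensity with signal-to-noise per printed compound spot.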 As to conditions: COS7 cell lysate, fluorescence, higher = more signal.
Assay [7] can be described thus: probe aLAP1 signal on lysate-treated microarray – cell lysate, small-molecule microarray, COS7 lysate, primary screen (AID 1124).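 Note: lysate comes from COS7 cells expressing LAP1 and is applied at 0.3 µg/mL; score merges spot fluorescence near 667 nm with signal-to-noise over triplicate slides.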 The settings on record: probe aLAP1, fluorescence, higher = more signal.
The subject of assay [8] is Sam68 (KHDRBS1). The assay can be described thus: compounds binding KHDRBS1 protein – biochemical, small-molecule microarray, 635 nm fluorescence, primary screen (AID 1125).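 Note: score merges 667 nm channel intensity with signal to noise over triplicate slides.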 As to conditions: higher = more signal.
The subject of assay [9] is Chordin-like protein 2 (CHRDL2). The assay can be described thus: compounds binding chordin-like 2 – biochemical, small-molecule microarray, 635 nm fluorescence, primary screen (AID 1126).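 Note: printed compound slides probed with Chrdl2 protein at 4 µg/mL for 1 h at 4 C; score merges 667 nm emission intensity with signal to noise over three replicate slides.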 As to conditions: fluorescence 635 nm, higher = more signal.
Assay [10] has as its target Concanavalin-A (Canavalia ensiformis) (UniProt P02866). The assay can be described thus: compounds binding concanavalin A lectin – biochemical, small-molecule microarray, Alexa647 label, 635 nm, artefact control for SMM control protein annotation, primary screen (AID 1127).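 Note: z combines 667 nm emission intensity with signal-to-noise across three replicate slides.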 The settings on record: ConA-A647 binding fluorescence, higher = more signal.

Concanavalin-A (Canavalia ensiformis), sequence (P02866 whole entry, looked up): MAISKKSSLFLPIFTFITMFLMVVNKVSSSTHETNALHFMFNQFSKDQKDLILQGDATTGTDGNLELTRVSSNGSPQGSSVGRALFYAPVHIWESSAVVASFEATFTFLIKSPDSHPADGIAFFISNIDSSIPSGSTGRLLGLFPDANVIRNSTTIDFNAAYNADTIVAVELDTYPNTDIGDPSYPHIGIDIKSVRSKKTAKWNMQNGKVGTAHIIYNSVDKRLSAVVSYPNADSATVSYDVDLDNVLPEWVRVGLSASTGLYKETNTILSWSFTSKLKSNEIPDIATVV
Albumin (Bos taurus), sequence (P02769 whole entry, looked up): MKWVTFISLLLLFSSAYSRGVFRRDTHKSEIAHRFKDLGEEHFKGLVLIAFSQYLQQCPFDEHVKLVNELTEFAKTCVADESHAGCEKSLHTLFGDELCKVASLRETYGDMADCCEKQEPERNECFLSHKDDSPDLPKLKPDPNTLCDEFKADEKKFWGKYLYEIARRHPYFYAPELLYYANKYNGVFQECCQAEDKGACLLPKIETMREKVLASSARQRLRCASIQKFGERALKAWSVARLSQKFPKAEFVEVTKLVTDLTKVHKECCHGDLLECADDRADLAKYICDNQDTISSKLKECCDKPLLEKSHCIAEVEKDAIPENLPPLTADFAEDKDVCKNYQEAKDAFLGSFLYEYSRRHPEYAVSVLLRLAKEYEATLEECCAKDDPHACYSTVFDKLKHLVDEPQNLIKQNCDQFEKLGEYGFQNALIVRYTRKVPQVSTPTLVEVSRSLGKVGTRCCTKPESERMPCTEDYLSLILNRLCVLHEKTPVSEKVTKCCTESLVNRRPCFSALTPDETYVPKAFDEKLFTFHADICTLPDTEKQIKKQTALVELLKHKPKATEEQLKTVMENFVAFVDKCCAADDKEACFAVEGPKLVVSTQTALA

For `CC(C)[Si]1(C(C)C)OCc2cc(-c3ccc(-c4ccc(Cl)c(Cl)c4)o3)nc(-c3ccccc3)c21`, the composite z-score in assay [1] was 0.566; in [3] it was -0.235; in assay [4], -0.234; in [5] it was -0.895; in assay [6], -0.77; in [7], -0.714. For the same compound, the composite z-score in assay [8] is -1.53; in [9], -0.541; in [10] it was -0.746. Moreover, the composite Z-score in assay [2] is 0.131 (inactive).
`CC(C)N1C(=O)c2ccccc2[C@@H](C(=O)NCCN2CCOCC2)[C@@H]1c1ccc(CO)cc1`: the composite z-score in [1] is 0.466; in [3], -0.313; in assay [4], -0.155; in assay [5], 0.786; in assay [6] it was -0.735; in [7] it was -0.523. Besides, the composite z-score in [8] was -1.21; in [9], -1.51; in assay [10] it was -0.538. Further, in assay [2], the composite Z-score was 1.62 (inactive).
`CC(C)c1ccc(NN2C(C(O)c3ccc(F)cc3)C=CC3C(=O)N(c4ccccc4)C(=O)C32)cc1` (stereo not given): the composite z-score was determined as 0.839 in assay [1]; 0.378 in assay [3]; 0.0147 in assay [4]; 0.378 in [5]; 2.79 in [6]; 0.846 in assay [7]. The results for the composite z-score in [8], in [9] and in assay [10] were 1.31, -0.0773 and 1.1, respectively. Besides, the composite Z-score in assay [2] was 0.131 (inactive).
As to `CN(C)C(=O)[C@]1(Cc2ccccc2CN=[N+]=[N-])N=C(c2ccc(OCCCO)cc2)O[C@@H]1c1ccccc1`, the composite z-score in assay [1] is 0.349; in assay [3] it was 0.113; in assay [4], -0.0896; in assay [5], 0.402; in assay [6] it was 2.06; in assay [7] it was 0.454. Moreover, the composite z-score is 1.3 in assay [8], -1.08 in assay [9] and 1.04 in [10]. The composite Z-score in assay [2] is -0.4 (inactive).
Consider `COCC(=C=CC[C@H](O)c1ccc(OCCO)cc1)CCO`, for which the composite z-score in assay [1] is -0.173; in [3], -0.0298; in assay [4], 0.0312; in assay [5], 0.736; in assay [6], 0.368; in assay [7], 0.342. For the same compound, the composite z-score in assay [8] is 0.763; in assay [9] it was 0.262; in assay [10], -0.155. For the same compound, in assay [2], the composite Z-score is -0.321 (inactive).
Take `CC1=C2[C@@H](CCc3ccccc3)OB(O)C[C@@H]2[C@@H]2C(=O)N(Cc3ccccc3)C(=O)[C@@H]2C1`: the composite z-score in [1] was 0.415; in assay [3], -0.145; in [4] it was -0.0735; in assay [5], 0.585; in assay [6], 0.328; in [7] it was -0.294. The composite z-score stood at 0.227 in assay [8], 0.226 in assay [9] and 0.948 in assay [10]. Moreover, the composite Z-score in [2] was 0.831 (inactive).
With `COC(=O)[C@@]1(Cc2ccc(OC)cc2)[C@H]2c3cc(C(=O)N(C)C)n(Cc4ccc(OC(F)(F)F)cc4)c3C[C@H]2CN1C(=O)c1ccccc1`, the composite z-score in assay [1] was 0.953; in [3], 0.11; in assay [4], 0.141; in assay [5], 0.822; in [6], 1.74; in assay [7], -0.0771. The composite z-score is -0.264 in assay [8], -0.899 in assay [9] and -0.467 in assay [10]. In addition, the composite Z-score in assay [2] was 0.255 (inactive).
In the case of `C=CCC(OC(C)=O)[C@@H]1[C@@H](N(Cc2cc3ccccc3o2)C(=O)Cc2ccc(F)cc2)c2cc(OCCCO)ccc2N1C(=O)Cc1ccc2ccccc2c1` (stereo not given in full), the composite z-score in [1] was 0.533; in assay [3], -0.0311; in assay [4], -0.104; in assay [5], -0.208; in [6] it was 0.615; in [7], -0.0657. Moreover, the composite z-score was -0.39 in assay [8], -0.21 in [9] and 0.296 in assay [10]. For the same compound, in assay [2], the composite Z-score is 0.242 (inactive).
Consider `C=C[C@@H](CO)N(Cc1ccc(OC)cc1)S(=O)(=O)c1ccc(Br)cc1`, for which the composite z-score in assay [1] is 0.131; in assay [3] it was -0.147; in [4], -0.0078; in [5], 0.352; in assay [6], 0.31; in assay [7], -0.345. Also, the values for the composite z-score in [8], in assay [9] and in assay [10] were 0.388, 0.231 and 0.241, respectively. The composite Z-score in [2] was -0.0461 (inactive).
With `O=C(O)[C@@H]1[C@@H]2C(=O)N(c3ccccc3)C(=O)[C@@H]2C[C@@H]1Sc1ccccc1`, the composite z-score in assay [1] is -0.037; in assay [3], -0.0932; in assay [4] it was -0.0572; in assay [5], 0.526; in assay [6] it was 0.796; in assay [7] it was 0.627. The composite z-score in assay [8] was -0.983; in assay [9], -1.06; in [10], -0.607. The composite Z-score in assay [2] was 0.0618 (inactive).
Regarding `[N-]=[N+]=Nc1ccccc1C[C@]1(C(=O)O)COC(c2ccc(OCCCO)cc2)=N1`, the composite z-score is 0.638 in assay [1]; 0.0116 in assay [3]; -0.0501 in assay [4]; 0.856 in [5]; 0.143 in assay [6]; -0.165 in assay [7]. Besides, the results for the composite z-score in [8], in assay [9] and in assay [10] were -0.566, -1.31 and -0.19, respectively. Further, the composite Z-score in assay [2] was 0.277 (inactive).
